# Measured values as given in PubChem BioAssay (NCATS).
# “And” between values parts separate entries of the source, which are not always exact repeats. Equal values may be shown once. Results filed as inconclusive are left out. Where a call stands in place of a potency, no number is given. The source made the active and inactive calls. Unless noted, the call rests on the fitted dose curve; in most records, active means well fitted curve in the direction sought with a large enough effect; inconclusive means small, poorly fitted or top-dose-only effect, or another doubt; inactive means no such curve, though single readings can be large; an effect the other way counts as inactive or inconclusive.
# Tests used:
# [1] = Validation of Assay for Modulators of Lamin A Splicing (AID 1459; active means well fitted curve in the direction sought with a large enough effect in the signal ratio; the % refers to the signal ratio;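 further: cells exposed to compound for two days before reading; ratio rise marks activators and ratio drop marks inhibitors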)
# In short: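 S3 HeLa cells stably expressing a lamin A-EGFP splicing minigene and DsRed2 were seeded at 600 cells/well in Opti-MEM with 2% FBS, pin-dosed, and incubated 48 hrs at 37 °C, 5% CO2. Laser-scanning cytometry (488 nm) gave GFP/RFP total intensity ratio.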
# [2] = biological target: DNA repair nuclease/redox regulator APEX1 (Homo sapiens) (UniProt P27695); assay: qHTS Validation Assay for Inhibitors of the Human Apurinic/apyrimidinic Endonuclease 1 (APE1) (AID 1705; further: potency means the concentration at half of the fitted maximal effect;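 on activity change, negative = inhibition: TAMRA fluorescence gain over two minutes as APE1 cuts a quenched THF abasic duplex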)
# DNA repair nuclease/redox regulator APEX1 (Homo sapiens), sequence (P27695 whole entry, looked up): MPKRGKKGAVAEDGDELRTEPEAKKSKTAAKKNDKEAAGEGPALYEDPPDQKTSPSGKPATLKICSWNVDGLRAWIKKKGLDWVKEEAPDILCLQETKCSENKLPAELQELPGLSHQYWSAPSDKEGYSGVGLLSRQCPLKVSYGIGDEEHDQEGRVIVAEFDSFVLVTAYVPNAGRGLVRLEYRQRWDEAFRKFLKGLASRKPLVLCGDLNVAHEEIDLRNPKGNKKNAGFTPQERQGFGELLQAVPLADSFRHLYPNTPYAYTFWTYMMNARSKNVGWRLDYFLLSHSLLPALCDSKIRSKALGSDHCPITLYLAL
# In short: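 Human APE1 was preincubated with compound for 15 min at room temperature, then 50 nM (final) THF-abasic double-stranded DNA substrate bearing 5'-TAMRA and 3'-BHQ-2 was added. Incision-driven fluorescence rise (ex 525/em 598 nm) was read kinetically.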
# [3] = biological target: Endonuclease 4 (Escherichia coli (strain K12)) (UniProt P0A6C1); assay: Counterscreen for APE1 Inhibitors: qHTS Validation Assay for Inhibitors of Endonuclease IV (AID 1708)
# In short: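 Enzymatic AP-site incision assay using a double-stranded THF substrate labelled with TAMRA and BHQ-2; released fluorescence signals activity. Enzyme 2 nM, substrate 50 nM, 15 min compound preincubation.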
# [4] = qHTS for differential inhibitors of proliferation of Plasmodium falciparum line 3D7 (AID 1876); further: potency means the concentration at half of the fitted maximal effect
# [5] = biological target: Alpha-galactosidase A (Homo sapiens) (UniProt P06280); assay: Counterscreen for Glucocerebrosidase Inhibitors: qHTS Assay for Human alpha-Galactosidase at pH 4.5 (AID 992)
# Alpha-galactosidase A (Homo sapiens), sequence (P06280 whole entry, looked up): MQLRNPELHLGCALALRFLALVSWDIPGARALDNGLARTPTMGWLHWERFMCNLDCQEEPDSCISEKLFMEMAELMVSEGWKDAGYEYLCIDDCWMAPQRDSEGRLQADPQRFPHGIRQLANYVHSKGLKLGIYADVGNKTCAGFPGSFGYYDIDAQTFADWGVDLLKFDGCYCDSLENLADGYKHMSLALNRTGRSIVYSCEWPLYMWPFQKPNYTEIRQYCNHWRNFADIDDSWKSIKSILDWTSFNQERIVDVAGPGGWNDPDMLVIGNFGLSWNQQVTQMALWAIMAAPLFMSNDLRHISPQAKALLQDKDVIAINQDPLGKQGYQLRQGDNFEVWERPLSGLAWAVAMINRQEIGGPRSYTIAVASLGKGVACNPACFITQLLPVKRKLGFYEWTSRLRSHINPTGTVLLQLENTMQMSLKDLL
# In short: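 Quantitative HTS: compounds tested from 0.7 nM up to 77 uM against 2 nM enzyme with 80 uM 4-MU alpha-D-galactopyranoside. The 20 min room-temperature reaction is stopped with 1M NaOH/1M glycine, pH 10.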
# [6] = biological target: alpha-glucosidase (Oryza sativa, rice) (UniProt Q653V4); assay: Counterscreen for Glucocerebrosidase Inhibitors: qHTS Assay for Rice alpha-Glucosidase at pH 5.0 (AID 997)
# In short: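 Rice alpha-glucosidase (4 nM final) with 400 uM 4-methylumbelliferyl-alpha-D-glucopyranoside in citrate buffer pH 5.0, 20 min at room temperature, stopped at pH 10; fluorescence 365/440 nm, compounds 0.7 nM–77 uM, AC50 from Hill fits.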
# [7] = Counterscreen for APE1 Inhibitors: Fluorescent Dye Displacement Validation Assay (AID 1707); further: potency means the concentration at half of the fitted maximal effect
# In short: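 Compounds are scored by their ability to displace Thiazole Orange (250 nM) from a 50 nM TAMRA-tagged duplex bearing a tetrahydrofuran abasic site. Buffer is 50 mM Tris-HCl pH7.5, 50mM NaCl, 2 mM MgCl2, 0.01% Tween-20.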
# [8] = qHTS for differential inhibitors of proliferation of Plasmodium falciparum line GB4 (AID 1816); conditions: Potency: Plasmodium falciparum GB4 proliferation inhibition;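 further: parasite growth measured after 72 h incubation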; further: potency means the concentration at half of the fitted maximal effect
# [9] = qHTS for differential inhibitors of proliferation of Plasmodium falciparum line D10 (AID 1877);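 further: parasites grown with compound for 72 h before DNA staining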; further: potency means the concentration at half of the fitted maximal effect
# [10] = qHTS Assay for Lipid Storage Modulators (AID 1519; calls by dose curve); conditions: Drosophila S3 cells, BODIPY lipid droplet/cell ratio, laser cytometry, cells loaded with oleic acid
# In short: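 Cells seeded at 5,000 per well were treated with compounds over a concentration series and loaded with oleic acid (400 uM, as added). Lipid droplet fluorescence (488 nm excitation, 500-530 nm channel) was read by laser-scanning cytometry and normalized to 20 uM Triacsin C.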
# [11] = qHTS for differential inhibitors of proliferation of Plasmodium falciparum line 7G8 (AID 1815);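 further: parasite growth measured after three days of incubation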; further: potency means the concentration at half of the fitted maximal effect
# [12] = Cell Viability - LYMP2-026 (AID 989); further: nearly all actives have a fitted effect of over 50% in size
# In short: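 Human lymphoblastoid cells (2500/well) in complete medium were preincubated 5 hr at 37 C, then exposed to compounds for 24 hr at 37 C. Cellular ATP was read by CellTiter-Glo luminescence; AC50 from Hill-equation fits of concentration-response data.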
# [13] = measured here: cell count channel max response
# [14] = measured here: lipid channel max response
smiles,measurement,setting,value
O=C1N=C(O)CN1/N=C/c1ccc(-c2ccc([N+](=O)[O-])cc2)o1,outcome,[1],inactive
same,Potency,[2],inactive
same,Potency,[3],inactive
same,Potency,[4],11.2 µM (active)
CC1=C(CC(=O)O)c2cc(F)ccc2/C1=C\c1ccc(S(C)(=O)=O)cc1,outcome,[5],inactive
same,outcome,[6],inactive
same,outcome,[1],inactive
same,Potency,[2],inactive
same,Potency,[7],inactive
same,Potency,[3],inactive
same,Potency,[8],inactive
same,Potency,[4],inactive
same,Potency,[9],inactive
O=C(Oc1ccccc1C(=O)O)c1ccccc1O,"activity change, negative = inhibition",[10]; at 57.5 µM (top of the series),4.87% (inactive)
same,max response,[10]; [13],-1.82%
same,max response,[10]; [14],6.63%
O=c1cc[nH]c(=S)[nH]1,"activity change, negative = inhibition",[10]; at 57.5 µM (top of the series),7.12% (inactive)
same,max response,[10]; [13],11.5%
same,max response,[10]; [14],29.2%
N=c1c[n+](N2CCOCC2)[n-]o1,outcome,[5],inactive
same,outcome,[6],inactive
same,outcome,[1],inactive
same,"activity change, negative = inhibition",[10]; at 57.5 µM (top of the series),-0.431% (inactive)
same,max response,[10]; [13],25.9%
same,max response,[10]; [14],27.5%
same,Potency,[7],inactive
same,Potency,[3],inactive
same,Potency,[11],inactive
same,Potency,[8],inactive
same,Potency,[9],inactive
CCCCCCCCCCCCCCCCCCOCC(O)CO (stereo not drawn),"activity change, negative = inhibition",[10]; at 57.5 µM (top of the series),4.1% (inactive)
same,max response,[10]; [13],15.6%
same,max response,[10]; [14],19.9%
Cc1ccc(C(C)C)cc2c(C)ccc1-2,"activity change, negative = inhibition",[10]; at 57.5 µM (top of the series),7.53% (inactive)
same,max response,[10]; [13],18.3%
same,max response,[10]; [14],26.1%
CNCCC(Oc1ccc(C(F)(F)F)cc1)c1ccccc1 (stereo not drawn),outcome,[1],inactive
same,Potency,[7],inactive
same,Potency,[3],inactive
CCCCOc1cc(C(=O)OCCN(CC)CC)ccc1N,"activity change, negative = inhibition",[10]; at 25.7 µM (top of the series),-1.04% (inactive)
same,max response,[10]; [13],-13.7%
same,max response,[10]; [14],-14%
COc1ccc(Cl)cc1C(=O)NCCc1ccc(S(=O)(=O)NC(=O)NC2CCCCC2)cc1,outcome,[5],inactive
same,outcome,[6],inactive
same,outcome,[1],inactive
same,"activity change, negative = inhibition",[10]; at 25.7 µM (top of the series),1.56% (inactive)
same,"activity change, negative = inhibition",[10]; at 57.5 µM (top of the series),12.5% (inactive) and -0.0195% (inactive)
same,max response,[10]; [13],8.8% and 2.97% and -31.1%
same,max response,[10]; [14],12.4% and 18.9% and -32.5%
same,Potency,[2],inactive
same,Potency,[7],inactive
same,Potency,[3],inactive
same,Potency,[8],inactive
same,Potency,[4],inactive
same,Potency,[9],inactive
CN1CCOC(c2ccccc2)c2ccccc2C1 (stereo not drawn),"activity change, negative = inhibition",[10]; at 57.5 µM (top of the series),6.92% (inactive)
same,max response,[10]; [13],13.7%
same,max response,[10]; [14],26.3%
CC(CN(C)C)CN1c2ccccc2CCc2ccccc21 (stereo not drawn),outcome,[1],inactive
same,"activity change, negative = inhibition",[10]; at 57.5 µM (top of the series),8.3% (inactive) and -0.445% (inactive)
same,max response,[10]; [13],-4.41% and -13%
same,max response,[10]; [14],4.99% and -13.2%
same,Potency,[2],inactive
same,Potency,[7],inactive
same,Potency,[11],8.91 µM (active)
same,Potency,[8],5.62 µM (active)
same,Potency,[4],8.91 µM (active)
same,Potency,[9],11.2 µM (active)
C=Cc1c(C)c2cc3[nH]c(cc4nc(cc5nc(cc1[nH]2)C(C)=C5CCC(=O)O)C(CCC(=O)O)=C4C)c(C)c3C=C,outcome,[5],inactive
same,outcome,[6],inactive
same,outcome,[1],inactive
same,"activity change, negative = inhibition",[10]; at 57.5 µM (top of the series),12.2% (inactive)
same,max response,[10]; [13],1.69%
same,max response,[10]; [14],21.3%
same,Potency,[2],5.01 µM (active)
same,Potency,[7],7.94 µM (active)
same,Potency,[3],inactive
same,Potency,[11],inactive
same,Potency,[8],inactive
same,Potency,[4],inactive
same,Potency,[9],inactive
CC(=O)c1ccc2c(c1)N(CCCN(C)C)c1ccccc1S2,"activity change, negative = inhibition",[10]; at 25.7 µM (top of the series),-1.98% (inactive)
same,max response,[10]; [13],0.996%
same,max response,[10]; [14],-1.83%
CN1CCN(C2Cc3ccccc3Sc3ccc(Cl)cc32)CC1 (stereo not drawn),outcome,[1],inactive
same,"activity change, negative = inhibition",[10]; at 57.5 µM (top of the series),1.27% (inactive)
same,max response,[10]; [13],-11.4%
same,max response,[10]; [14],-9.31%
same,Potency,[2],inactive
same,Potency,[7],inactive
same,Potency,[11],6.31 µM (active)
same,Potency,[8],11.2 µM (active)
same,Potency,[4],10 µM (active)
CC1(C)OC(=O)NC1=O,"activity change, negative = inhibition",[10]; at 25.7 µM (top of the series),-0.879% (inactive)
same,max response,[10]; [13],-12%
same,max response,[10]; [14],-11.9%
O=c1cc(CO)occ1O,"activity change, negative = inhibition",[10]; at 57.5 µM (top of the series),0.978% (inactive)
same,max response,[10]; [13],23.1%
same,max response,[10]; [14],26.9%
CC(C)(C)c1onc(OCP(=O)(O)O)c1CC(N)C(=O)O (stereo not drawn),outcome,[1],inactive
same,"activity change, negative = inhibition",[10]; at 57.5 µM (top of the series),-0.922% (inactive)
same,max response,[10]; [13],-37.6%
same,max response,[10]; [14],-40.1%
same,Potency,[2],inactive
same,Potency,[7],inactive
same,Potency,[3],inactive
same,Potency,[11],inactive
same,Potency,[8],inactive
same,Potency,[4],inactive
same,Potency,[9],inactive
COc1ccc2c(c1)C(=O)N(CCc1ccc(S(=O)(=O)NC(=O)NC3CCCCC3)cc1)C(=O)C2(C)C,"activity change, negative = inhibition",[10]; at 25.7 µM (top of the series),-1.13% (inactive)
same,max response,[10]; [13],-22.2%
same,max response,[10]; [14],-23.3%
CCN(CC)CCNC(=O)c1cc(Cl)c(N)cc1OC,outcome,[5],inactive
same,outcome,[6],inactive
same,outcome,[1],inactive
same,"activity change, negative = inhibition",[10]; at 25.7 µM (top of the series),-0.223% (inactive)
same,"activity change, negative = inhibition",[10]; at 57.5 µM (top of the series),6.86% (inactive)
same,max response,[10]; [13],-7.61% and 4.16%
same,max response,[10]; [14],-6.48% and 12.9%
same,Potency,[2],inactive
same,Potency,[7],inactive
same,Potency,[3],inactive
same,Potency,[11],inactive
same,Potency,[8],inactive
same,Potency,[4],inactive
same,Potency,[9],inactive
OCc1cc(C(O)CNCCCCCCOCCCCc2ccccc2)ccc1O (stereo not drawn),outcome,[5],inactive
same,outcome,[6],inactive
same,outcome,[1],inactive
same,"activity change, negative = inhibition",[10]; at 57.5 µM (top of the series),-1.85% (inactive)
same,max response,[10]; [13],12.8%
same,max response,[10]; [14],10.1%
same,Potency,[2],inactive
same,Potency,[7],inactive
same,Potency,[3],inactive
same,Potency,[11],8.91 µM (active)
same,Potency,[8],8.91 µM (active)
same,Potency,[4],8.91 µM (active)
same,Potency,[9],12.6 µM (active)
OCC(O)CN1CCN(c2ccccc2)CC1 (stereo not drawn),"activity change, negative = inhibition",[10]; at 57.5 µM (top of the series),11.8% (inactive)
same,max response,[10]; [13],18.2%
same,max response,[10]; [14],35.4%
COC(=O)C1=C(C)NC(C)=C(C(=O)OC)C1c1ccccc1[N+](=O)[O-],Potency,[12],inactive
same,outcome,[5],inactive
same,outcome,[6],inactive
same,outcome,[1],inactive
same,Potency,[2],inactive
same,Potency,[7],inactive
same,Potency,[3],inactive
CCCCCCCCCCCCCCCC(=O)NCCO,outcome,[5],inactive
same,outcome,[6],inactive
same,outcome,[1],inactive
same,Potency,[2],inactive
same,Potency,[7],inactive
same,Potency,[3],inactive
same,Potency,[4],12.6 µM (active)
same,Potency,[9],inactive
